KB-3-1 tox: kills parental KB-3-1 adenocarcinoma cells; KB-3-1 viability, CellTiter-Glo ATP luminescence, 72 h; Potency, µM (highest dose often 46.1 µM), most hits filed as cytotoxic; AID 1347075; 1.4% of 400,000 active; note: nearly all actives have a fitted effect of over 60% in size
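Using CellTiter-Glo luminescence, growth of non-resistant KB-3-1 adenocarcinoma cells is assessed 72 h after pin-tool compound addition at 37 °C. Normalized responses across the concentration series yield fitted curves.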
S2 tox: reduces viability in counter-screen for ATXN expression inhibitors | AID 651635 | S2 cells (HEK-293 line with an ATXN2-luciferase reporter) viability, CellTiter-Fluor protease fluorescence, 24 h | 0.49% of 400,000 active | Potency, µM (highest dose often 56.7 µM), actives largely listed as cytotoxic; note: nearly all actives have a fitted effect of over 40% in size
KB-V1 cytotox: KB-V1 MDR subline cytotoxicity; Potency, µM (titrated, usually from 46.1 µM), most hits filed as cytotoxic; KB-V1 MDR cells viability, CellTiter-Glo, 72 h; AID 1347076; 3.4% of 400,000 active; note: nearly all actives have a fitted effect of over 60% in size
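Drug-selected KB-V1 cells, grown in DMEM lacking phenol red with 10% FBS, receive compound titrations; after three days at 37 degrees C, surviving cell ATP is quantified by CellTiter-Glo luminescence and responses normalized and curve-fitted.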
ATXN2 expr inh: inhibitors of ATXN2 expression | AID 1745845 | Potency, µM (top dose mostly 57 µM), usual class: inhibitors | HEK-293 ATXN2-luciferase reporter, luminescence, 24 h | 0.72% of 360,000 active; note: nearly all actives have a fitted effect of over 55% in size
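ATXN2-luciferase reporter cells (luciferase flanked by upstream and downstream ATXN2 gene portions) were treated 24 h at 37 °C with compounds at up to 57 uM. SteadyGlo luminescence gave expression; GF-AFC fluorescence gave viability.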
HepG2 viability: counter-screen for TGF-b inhibitors: cytotoxicity in HepG2 cells | HepG2 CAGA-GFP viability, ATP luminescence, 18 h | Potency, µM (series often up to 46.1 µM), usual class: cytotoxic | 0.76% of 410,000 active
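CellTiter-Glo luminescence gave cytotoxicity after 18 hours at 37 degrees C. The cells were HepG2 CAGA-GFP in 1% FBS DMEM, stimulated with 500 pg/mL TGF-beta after compound addition. %Activity was normalised to no-cell wells (complete cell-killing) and DMSO (no toxicity), and curves were fitted and classified.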
TGFb inhibitor: TGF-b pathway inhibition | HepG2 CAGA-GFP TGF-b/SMAD3 reporter, GFP fluorescence, 18 h; TGF-beta stimulated, 500 pg/mL final | Potency, µM (highest dose often 46.1 µM), most hits filed as inhibitors | 1.2% of 410,000 active; note: nearly all actives have a fitted effect of over 65% in size
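First, reporter cells (HEPG2 CAGA-GFP) rested 2 h at 37 degrees C. Next, compounds were pinned in and TGF-beta added to 500 pg/mL final. After 18 h, GFP was imaged per cell and summed per well.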
Numbers stand for hits; [ ] = another dose, or the depositor's remark. This is a sample that favours compounds with a hit; in the whole collection about 5.9% have one here. Calls come from the whole dose curve; as a rule, active = well fitted curve in the direction sought with a large enough effect; inconclusive = small, poorly fitted or top-dose-only effect, or another doubt; inactive = no such curve, though single readings can be large; an effect the other way counts as inactive or inconclusive.

For Cc1cc(Nc2cccc(Cl)c2)nc2ccc(NC(=O)COc3ccc(Cl)cc3)cc12 the results were KB-3-1 tox inactive, KB-V1 cytotox inactive, ATXN2 expr inh inactive, HepG2 viability inactive and TGFb inhibitor inconclusive.
`CCN(CC)S(=O)(=O)c1cc(NC(=O)C(C)N2CCN(Cc3ccc4c(c3)OCO4)CC2)ccc1C` (stereo not given) gave KB-3-1 tox 13µM, S2 tox inactive, KB-V1 cytotox 2.91µM, ATXN2 expr inh inactive, HepG2 viability inactive and TGFb inhibitor inconclusive.
Screening OC(CN1CCN(c2cccc(Cl)c2)CC1)c1ccccc1 (stereo not given) returned KB-3-1 tox inactive, S2 tox inactive, KB-V1 cytotox inactive, ATXN2 expr inh inactive, HepG2 viability inactive and TGFb inhibitor inactive.
Screening CCOc1cccc(-c2nnc3sc(COc4ccc(Cl)cc4)nn23)c1 returned KB-3-1 tox 21µM, S2 tox inactive, KB-V1 cytotox inconclusive, ATXN2 expr inh inactive, HepG2 viability inactive and TGFb inhibitor inactive.
O=C(CSCCc1ccccn1)Nc1ccc(Br)cn1 was read as KB-3-1 tox inactive, S2 tox inactive, KB-V1 cytotox 21µM, ATXN2 expr inh inconclusive, HepG2 viability inactive and TGFb inhibitor inactive.
For CCCOc1ccc(C(=O)NNC(=S)NC(=O)c2ccccc2)cc1 the results were KB-3-1 tox inactive, S2 tox inactive, KB-V1 cytotox inactive, HepG2 viability inactive and TGFb inhibitor inactive.
CC(C)Cn1cc(NC(=O)NCc2ccc(Cl)cc2)c2ccccc2c1=O was read as KB-3-1 tox inactive, S2 tox inactive, KB-V1 cytotox inactive, ATXN2 expr inh inactive, HepG2 viability inactive and TGFb inhibitor inactive.
For CCN1CCN(CC(=O)c2c[nH]c3ccc(C)cc23)CC1 the results were KB-3-1 tox inactive, S2 tox inactive, KB-V1 cytotox inactive, ATXN2 expr inh inactive, HepG2 viability inactive and TGFb inhibitor inactive.
`CCN1/C(=C/c2ccc3ccccc3[n+]2CC)C=Cc2ccccc21` gave KB-3-1 tox 0.82µM, S2 tox 10µM, KB-V1 cytotox inconclusive, ATXN2 expr inh 3.2µM, HepG2 viability 10µM and TGFb inhibitor 1.8µM.
COCC(C)n1c(C)cc(C(=O)COC(=O)c2cnc(Cl)c(Cl)c2)c1C (stereo not given) was read as KB-3-1 tox inactive, S2 tox inconclusive, KB-V1 cytotox inconclusive, ATXN2 expr inh inactive, HepG2 viability inactive and TGFb inhibitor inactive.
Screening Cc1ccc(C)c(NC(=O)CCCn2nc(C)c3sc4ccccc4c3c2=O)c1 returned KB-3-1 tox inactive, KB-V1 cytotox inconclusive, HepG2 viability inactive and TGFb inhibitor inconclusive.
Screening Cc1ccc(S(=O)(=O)CCSc2nc(C)cc(C(F)(F)F)c2C#N)cc1 returned KB-3-1 tox 18µM, S2 tox inactive, KB-V1 cytotox 13µM, ATXN2 expr inh inactive, HepG2 viability inactive and TGFb inhibitor inactive.
For Cc1cnc(NC(=O)c2ccc(F)c(S(=O)(=O)N3CCOCC3)c2)s1 the results were KB-3-1 tox inactive, S2 tox inactive, KB-V1 cytotox 18µM, ATXN2 expr inh inactive, HepG2 viability inactive and TGFb inhibitor inconclusive.
Screening CC(C)CNC(=O)c1ccccc1NC(=O)c1ccccc1N(C)S(=O)(=O)c1ccccc1 returned KB-3-1 tox inactive, S2 tox inactive, KB-V1 cytotox inactive, ATXN2 expr inh inactive, HepG2 viability inactive and TGFb inhibitor inactive.
`CCc1nc2ccc(C(=O)Nc3ccc(C(=O)N(C)C)cc3)cn2c1N(C)CCCc1ccccc1` gave KB-3-1 tox inactive, S2 tox 28.2µM, KB-V1 cytotox inactive, ATXN2 expr inh inconclusive, HepG2 viability inactive and TGFb inhibitor inactive.
`COC(=O)c1ccc(NC(C)=O)cc1OC` gave S2 tox inactive and ATXN2 expr inh inactive.
`O=C(NCCc1c[nH]c2ccccc12)C(=O)NCC1OCCCN1S(=O)(=O)c1ccc(F)cc1` (stereo not given) gave KB-3-1 tox inactive, S2 tox inactive, KB-V1 cytotox inconclusive, ATXN2 expr inh inactive, HepG2 viability inactive and TGFb inhibitor inconclusive.
`COc1cc(C)c2sc3ccccc3c(=O)c2c1NCCN(C)C` gave KB-3-1 tox inactive, KB-V1 cytotox inconclusive, HepG2 viability inactive and TGFb inhibitor inconclusive.
CCN(N=O)c1ccc(C=C2C=Cc3ccccc32)cc1 was read as KB-3-1 tox inactive, S2 tox inactive, KB-V1 cytotox 20.6µM, ATXN2 expr inh inactive, HepG2 viability inactive and TGFb inhibitor inactive.
O=C(NCC(c1cccs1)N1CCOCC1)c1cc([N+](=O)[O-])cc([N+](=O)[O-])c1 (stereo not given) was read as KB-3-1 tox inactive, S2 tox inactive, KB-V1 cytotox 23µM, ATXN2 expr inh inactive, HepG2 viability inactive and TGFb inhibitor inactive.
For O=C(Nc1nnc(Cc2ccc(Cl)cc2)s1)C1CCN(C(=O)c2ccco2)CC1 the results were KB-3-1 tox inconclusive, KB-V1 cytotox inactive, HepG2 viability inactive and TGFb inhibitor inconclusive.
CN(CCCNC(=O)c1cccn2c(=O)c3ccccc3nc12)Cc1ccccc1 was read as KB-3-1 tox inconclusive, S2 tox inconclusive, KB-V1 cytotox inconclusive, ATXN2 expr inh inconclusive, HepG2 viability inactive and TGFb inhibitor 11.2µM.
Screening O=C(/C=C/c1ccccc1)c1ccc2ccccc2c1 returned KB-3-1 tox inactive, S2 tox inactive, KB-V1 cytotox inactive, ATXN2 expr inh inactive, HepG2 viability 20µM and TGFb inhibitor inconclusive.
`CCN(CC)S(=O)(=O)c1cccc(NC(=O)c2cc(-c3cccs3)nn2-c2ccccc2)c1` gave KB-3-1 tox inactive, S2 tox inactive, KB-V1 cytotox 3.7µM, ATXN2 expr inh inactive, HepG2 viability inactive and TGFb inhibitor inactive.
COc1ccccc1NS(=O)(=O)c1ccc(NN=C2CCCCC2)c([N+](=O)[O-])c1 was read as KB-3-1 tox inactive, S2 tox inactive, KB-V1 cytotox 16.4µM, ATXN2 expr inh inactive, HepG2 viability inactive and TGFb inhibitor inactive.
Screening COc1ccc(-c2csc3ncnc(N4CCN(CCO)CC4)c23)cc1 returned KB-3-1 tox inactive, S2 tox inactive, KB-V1 cytotox inactive, ATXN2 expr inh inactive, HepG2 viability inactive and TGFb inhibitor inactive.
`COCCCNC(=O)c1cc2c(=O)n(C)c3ccccc3c2n1C` gave KB-3-1 tox 10.3µM, S2 tox inactive, KB-V1 cytotox 16.4µM, ATXN2 expr inh inactive, HepG2 viability inactive and TGFb inhibitor inactive.
Screening CCOC(=O)c1ccc(N2C(=O)c3n[nH]c(-c4ccco4)c3C2c2cccc(OC)c2)cc1 (stereo not given) returned KB-3-1 tox inconclusive, S2 tox inconclusive, KB-V1 cytotox inconclusive, ATXN2 expr inh inconclusive, HepG2 viability inactive and TGFb inhibitor 4.47µM.
Screening Cc1c(C(=O)N(Cc2ccc(Cl)cc2)C2CCS(=O)(=O)C2)oc2ccccc12 (stereo not given) returned KB-3-1 tox inconclusive, S2 tox inactive, KB-V1 cytotox 8.2µM, ATXN2 expr inh inactive, HepG2 viability inactive and TGFb inhibitor inconclusive.
Screening CN1OC[C@@H]2CN[C@H](c3ccc(-c4cc5ccccc5o4)cc3)C[C@@H]21 returned KB-3-1 tox inactive, S2 tox inactive, KB-V1 cytotox inactive, ATXN2 expr inh 0.2µM, HepG2 viability inactive and TGFb inhibitor inactive.
Screening C=CCn1c(C)cc(C(=O)Cn2ncc(Cl)c(Cl)c2=O)c1C returned KB-3-1 tox inconclusive, S2 tox 35.5µM, KB-V1 cytotox inconclusive, ATXN2 expr inh inconclusive, HepG2 viability inactive and TGFb inhibitor inactive.
